BAZ2B block – BAZ2B (human) inhibition | Q9UIF8 | AlphaScreen BAZ2B-H3K14Ac peptide displacement | Potency, µM (series often up to 114 µM), actives largely listed as inhibitors | hit rate 4.4% among 360,000 | AID 504333; note: nearly all actives have a fitted effect of over 60% in size
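Complex of BAZ2B and biotin-H3K14Ac (50 nM apiece) forms over 30 min at RT, then faces library compounds up to 110 uM for another 30 min; AlphaScreen beads added, 20 min dark incubation, luminescence read.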
L3MBTL1 block – blocks human L3MBTL1; AlphaScreen L3MBTL1–H3K9me1 peptide binding; Potency, µM (top dose mostly 57.1 µM), hits mostly inhibitors; hit rate 0.66% among 230,000; note: nearly all actives have a fitted effect of over 60% in size
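Read-out is AlphaScreen signal from streptavidin donor and nickel chelate acceptor beads (10 ug/mL final each) bridging L3MBTL1 (50 nM) and biotinylated K9-monomethylated H3(1-15) peptide (75 nM), after 30 min compound exposure at room temperature.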
Sfp inh – inhibitors of Bacillus subtilis Sfp phosphopantetheinyl transferase | Potency, µM, usual class: inhibitors | AID 1490 | hit rate 3.5% among 310,000 | Biochemical Sfp PPTase activity, qHTS | Q9F4F7;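 note: the enzyme is Sfp with the accession as filed and its product quenches rhodamine fluorescence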
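With Hepes-Na pH 7.6 buffer containing 10 mM MgCl2, Sfp (15 nM) modified BHQ-2-YbbR (12.5 uM) using rhodamine-CoA (5 uM). Two reads 30 minutes apart at 525/598 nm yielded each well's rate.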
G9a block – inhibitors of human histone lysine methyltransferase G9a | Q96KQ7 | Potency, µM (titrated, usually from 102 µM), hits mostly inhibitors | G9a H3K9 monomethylation, AlphaScreen, 2 h | hit rate 8.8% among 350,000; note: nearly all actives have a fitted effect of over 75% in size
Target sequence (Q96KQ7 913-1193 limits assumed): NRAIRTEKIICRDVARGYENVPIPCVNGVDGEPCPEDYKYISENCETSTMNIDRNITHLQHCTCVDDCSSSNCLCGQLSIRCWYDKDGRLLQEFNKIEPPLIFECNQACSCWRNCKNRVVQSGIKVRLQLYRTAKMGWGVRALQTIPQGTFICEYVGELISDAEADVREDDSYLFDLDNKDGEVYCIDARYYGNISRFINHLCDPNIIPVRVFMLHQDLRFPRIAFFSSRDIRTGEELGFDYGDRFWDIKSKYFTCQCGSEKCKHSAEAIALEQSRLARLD
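AlphaScreen read-out: biotin-H3K9 peptide (500 nM) methylation by 20 nM enzyme with 20 uM SAM, 2 h at room temperature after 15 min compound preincubation; anti-monomethyl H3K9 antibody plus donor/acceptor beads, 10 min dark.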
HP1b chromo inh – inhibitors of HP1-beta chromodomain binding to methylated histone tails; P83916; AlphaScreen HP1-beta / biotin-H3K9me3 peptide binding; Potency, µM (top dose mostly 114 µM), actives largely listed as inhibitors; hit rate 0.56% among 390,000; AID 540317; note: nearly all actives have a fitted effect of over 70% in size
Target sequence (P83916 whole entry, looked up): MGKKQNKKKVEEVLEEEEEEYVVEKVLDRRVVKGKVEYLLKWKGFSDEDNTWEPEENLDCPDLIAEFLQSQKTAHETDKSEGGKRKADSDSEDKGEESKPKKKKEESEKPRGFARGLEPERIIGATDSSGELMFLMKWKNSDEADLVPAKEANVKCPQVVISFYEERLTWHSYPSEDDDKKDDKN
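Compound inhibition of the preformed complex between 50 nM HP1-beta and 50 nM biotinylated H3K9me3 peptide was read by AlphaScreen. Buffer was PBS pH 7.4 with 0.01% Tween-20. Incubations ran 30 min at room temperature, with 10 ug/mL donor/acceptor beads.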
JMJD2A Tudor inh – inhibitors of human JMJD2A Tudor domain. O75164. AlphaScreen JMJD2A-Tudor / H3K4me3 peptide binding. AID 504339. hit rate 4.4% among 390,000. Potency, µM (top dose mostly 114 µM), actives largely listed as inhibitors; note: nearly all actives have a fitted effect of over 50% in size
Large screens that a line does not name were inactive; ! = repeats disagree. Rows were chosen to be rich in hits. Some 12% of all compounds tested hit in one or more screens of this group. Calls come from the whole dose curve; as a rule, active = well fitted curve in the direction sought with a large enough effect; inconclusive = small, poorly fitted or top-dose-only effect, or another doubt; inactive = no such curve, though single readings can be large; an effect the other way counts as inactive or inconclusive.

Cc1onc(-c2ccccc2Cl)c1C(=O)Nc1nnc(C2CCCCC2)s1	none (no result: BAZ2B block, L3MBTL1 block, Sfp inh, G9a block)
COc1cccc(-c2nnc(SCC(=O)N3CCCCC3)o2)c1	G9a block 16µM (no result: L3MBTL1 block, Sfp inh)
CCN1/C(=N\N)c2cccc3cccc1c23	BAZ2B block 7.9µM, Sfp inh 35µM, HP1b chromo inh inconclusive, JMJD2A Tudor inh 7.9µM
COc1ccc(-c2onc(C)c2C)cc1S(=O)(=O)NCC1CCN(Cc2cc(C)ccc2C)CC1	BAZ2B block inconclusive, JMJD2A Tudor inh inconclusive (no result: L3MBTL1 block, Sfp inh)
Cc1ccc(-c2c(C)n([O-])c3c([n+]2=O)CCCC3)cc1	JMJD2A Tudor inh 56.2µM (no result: L3MBTL1 block)
CCOc1ccc(-n2c(-c3ccc(OC)cc3)cc3c2CC(C)(C)CC3=O)cc1	BAZ2B block 13µM, G9a block 14µM, JMJD2A Tudor inh 16µM (no result: L3MBTL1 block, Sfp inh)
Nc1cccnc1Sc1ccc([N+](=O)[O-])cn1	Sfp inh inconclusive, G9a block 1µM, JMJD2A Tudor inh 1.6µM
COc1ccccc1CNc1ccc(-c2nc(-c3ccccn3)no2)cc1[N+](=O)[O-]	none (no result: L3MBTL1 block, Sfp inh)
N#CCC(=O)N/N=C/c1coc2ccccc2c1=O	none (no result: L3MBTL1 block, G9a block)
Cc1cccc(/C=N/n2c(C3CCCCC3)n[nH]c2=S)c1	BAZ2B block inconclusive, Sfp inh 79µM, G9a block 2.5µM, JMJD2A Tudor inh 56µM (no result: L3MBTL1 block)
c1ccc(CSc2nc3ncncc3[nH]2)cc1	none
S=c1[nH]ncn1NCc1cccc(Br)c1	JMJD2A Tudor inh 15.8µM (no result: BAZ2B block, L3MBTL1 block, Sfp inh, G9a block)
Cc1ccc(CNC(=O)CCc2c(C)nc3c(-c4ccc(F)cc4)c(C)nn3c2C)cc1	none (no result: L3MBTL1 block, Sfp inh)
Fc1ccc(C(Nc2ccccc2Cl)c2nnc(-c3ccccc3Cl)o2)cc1 (stereo unspecified)	none (no result: L3MBTL1 block, Sfp inh)
Cc1ccc(-n2cccc2C(=O)NS(=O)(=O)c2ccc(C)cc2)cc1	none
COc1cccc(CNC(=O)c2cnc(N3CCCCC3)c3ccccc23)c1	none (no result: L3MBTL1 block, Sfp inh)
Clc1ccccc1CN1CCN(/N=C/C=C\c2ccco2)CC1	BAZ2B block 40µM, G9a block 35µM, HP1b chromo inh 45µM, JMJD2A Tudor inh inconclusive
COCCNC(=O)NC(=O)CSc1nc(C)c(C)c(C)n1	G9a block 45µM
CC1CCN(CCOCCOc2ccc(Br)cc2Cl)CC1	BAZ2B block inconclusive, G9a block 8.9µM, HP1b chromo inh inconclusive, JMJD2A Tudor inh 2.8µM
Cc1ccc(NC(=O)COC(=O)CCc2nc3ccccc3c(=O)[nH]2)cc1Cl	G9a block 35.5µM
CC(=O)Nc1ccc(SCC(=O)NNC(=O)CN(C)S(=O)(=O)c2ccc(C)cc2)cc1	G9a block 45µM (no result: Sfp inh)
Cc1nnc(SCc2cc(=O)n3cccc(C)c3n2)s1	none (no result: L3MBTL1 block, Sfp inh)
Cc1ccc(Cl)cc1NC(=O)c1sc2nc(-c3ccccc3)cn2c1C	none (no result: L3MBTL1 block, Sfp inh)
Nc1nc(NCCO)nc(N2CCCCCC2)c1[N+](=O)[O-]	none (no result: L3MBTL1 block)
O=C(Nc1cccc(S(=O)(=O)NC2=NCCC2)c1)c1cc(Cl)ccc1[N+](=O)[O-]	G9a block 50µM (no result: Sfp inh)
CCC1CN(C(=O)N2CCC(C(=O)NCc3ccc(N(C)C)cc3)CC2)c2ccccc2O1 (stereo unspecified)	none (no result: L3MBTL1 block, Sfp inh)
COc1ccccc1C1c2c(ncn(-c3ccccc3)c2=N)Oc2ccc3ccccc3c21 (stereo unspecified)	JMJD2A Tudor inh 56µM (no result: BAZ2B block, L3MBTL1 block, Sfp inh, G9a block, HP1b chromo inh)
COC(=O)c1c(C)oc2ccc(N(C(=O)c3ccncc3)S(=O)(=O)c3ccc(C)cc3C)cc12	none
COC(=O)c1cc2sc(C)cc2n1CC(=O)Nc1ccc(C)cc1Cl	none (no result: L3MBTL1 block, Sfp inh)
Cc1ccc(C(=O)N/C(=C\c2ccco2)C(=O)NCCCn2ccnc2)cc1C	BAZ2B block 7.94µM, L3MBTL1 block inconclusive, JMJD2A Tudor inh 17.8µM
CCCCCn1c(=O)[nH]c2cc(C(=O)N3CCN(c4cc(Cl)ccc4C)CC3)ccc2c1=O	none (no result: L3MBTL1 block, Sfp inh)
COc1ccc(-n2ccn(CC(=O)Nc3ccccc3C(F)(F)F)c(=O)c2=O)cc1OC	G9a block inconclusive (no result: L3MBTL1 block, Sfp inh)
CC(=O)CCOC1CCCCO1 (stereo unspecified)	none (no result: BAZ2B block, L3MBTL1 block, G9a block, HP1b chromo inh, JMJD2A Tudor inh)
CCSc1nc2c(c(=O)[nH]c(=O)n2C)n1CC(O)COc1ccccc1C (stereo unspecified)	Sfp inh inconclusive, G9a block 16µM
CCOC(=O)c1ccccc1NC(=O)Cn1nnc2sc3c(c2c1=O)CCCC3	none (no result: L3MBTL1 block, Sfp inh)
